Laboratory results: the OligoGym collection

The sequences below were run against ICAM4 (assay: pooled miR-30 sensor sort-seq; sequence = guide strand). Conditions: shRNA.
Also: reference of the scale not given here.

Point of comparison: TATTCCTCTTTTTCTCGCTCAG, sensor-assay potency score (higher = more potent) -0.694. Against it:
- TAGGCGGTGATCCTGGAGGTGG — lower, -1.35
- TCGTAGGTCAAGGTCACGTTGG — lower, -0.884
- TTGAGCTGCACTGACTTCCCCG — higher, 0.304
- TTTGTAGGCGGTGATCCTGGAG — higher, -0.0996

The sequences below were run against ICOS in the same assay as above. Conditions: shRNA.

Point of comparison: TTGACTGATACAGTCATTCTTC, sensor-assay potency score (higher = more potent) 0.168. Against it:
- TTTGTCTTAGTGAGATCGCAGA — lower, -0.78
- TAAAATTTGTACACCTCCGTTG — lower, -0.108
- TAGTATGATAGTGAAATGCGGA — lower, -0.711
- TTGTGAAATATAAACATCTCAT — lower, -0.925
- TAAACATCTCATAATTGGCAGA — lower, -0.689
- TTTTGTCTTAGTGAGATCGCAG — lower, -0.217
- TACTGTACTGTACACATCCAGC — lower, -0.859
- TAAACTACAACATAATCCCAGT — lower, -0.438
- TTGTGATTCATAAATATGCAAA — lower, -1.24
- TTTAAGAATCTTTCTAGCCAAA — lower, -1.13
- TTGTGAATTATTATTCATCTTG — lower, -0.481

What follows are sequences tested against IDI2 in the same assay as above. Conditions: shRNA.

Point of comparison: TTTCGTTTCACTGGGATCCGGG, sensor-assay potency score (higher = more potent) -0.0224. Against it:
- TTGTGAAGCTCCACAAACGGGG — lower, -0.921
- TTGTCATGAACACAATGTCCTC — lower, -1.35
- TAGGATGCAAGATTGAATGTGT — higher, 0.9
- TAGTGATTTATACATGATGGGC — lower, -1.3
- TAACCTTATCATTCTCATCCAC — lower, -0.207
- TTTCTCAATGTTTTCGTTCAGA — lower, -0.492
- TTTTCTTCCAGTTCTGCTGGGT — higher, 0.298
- TAAACGTCGAGTCACTTGGCTG — lower, -1.26
- TTTCGTGTCCGACCTCTGCTGT — lower, -0.749
- ATTCTCATCCACAACAATCAGC — lower, -0.745
- TTATTTGTAAGCATATTACTGA — higher, 0.0641

What follows are sequences tested against IER5 in the same assay as above. Conditions: shRNA.

Point of comparison: TATCGCAGCAGATCTGCCCGGG, sensor-assay potency score (higher = more potent) -0.199. Against it:
- TTCATGTCTCTCAGCACCGGCT — lower, -0.831
- TACAAAAATCAATACAACGAAG — lower, -1.23
- TTATGCAGCTTGATGCCGCCGC — lower, -0.467
- TTCTTATGCAGCTTGATGCCGC — lower, -0.805
- TTTCCTAGAGTAATCACAGGAT — higher, 0.282
- TTATCGCAGCAGATCTGCCCGG — lower, -0.618
- TTCCAAGCTTGAACTCTTCTGT — higher, 0.444
- TTGTAGATCTTGCCCAGAGAGA — lower, -1.34
- ATAAGGTCTTTCCACTTCGGGC — lower, -1.59
- TAAAAATATATCTTTTCTCTAT — lower, -0.862
